# Source: PubChem (National Center for Advancing Translational Sciences (NCATS))
# GLP1R ag: agonists of human GLP-1 receptor; AID 624172; P43220; HEK293 GLP-1R CRE-luciferase, luminescence, 4-6 h; cells express a hypersensitive GLP-1R form; Potency, µM (titrated, usually from 45.6 µM), for inactives: top-dose activation, usual class: activators; 0.007% of 380,000 active; note: % of control where 0% means no effect
# Target sequence (P43220 whole entry, looked up): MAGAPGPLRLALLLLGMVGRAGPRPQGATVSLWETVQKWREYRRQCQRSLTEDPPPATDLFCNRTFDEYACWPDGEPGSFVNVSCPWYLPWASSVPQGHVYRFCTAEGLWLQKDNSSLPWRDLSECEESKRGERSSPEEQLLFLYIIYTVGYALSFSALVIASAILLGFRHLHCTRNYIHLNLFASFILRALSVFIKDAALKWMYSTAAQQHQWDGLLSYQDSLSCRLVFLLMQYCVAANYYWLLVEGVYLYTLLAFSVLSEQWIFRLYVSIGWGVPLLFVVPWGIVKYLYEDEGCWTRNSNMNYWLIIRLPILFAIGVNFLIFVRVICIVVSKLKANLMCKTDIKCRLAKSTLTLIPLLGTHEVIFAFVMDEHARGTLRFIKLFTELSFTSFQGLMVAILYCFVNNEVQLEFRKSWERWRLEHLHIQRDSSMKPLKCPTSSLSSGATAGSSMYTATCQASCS
# GLP1R cytotox: cytotoxic in the GLP-1 receptor inverse agonist counter-screen; HEK293 cAMP-luciferase reporter cells, luminescence, 24 h; Potency, µM (highest dose often 38.3 µM), for inactives: at the top dose activity change, negative = inhibition, most hits filed as inhibitors; 0.13% of 410,000 active;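 note: loss of luciferase light is scored as toxicity; % is set by controls: 0 for no effect and ±100 for the full control effect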
#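 Quantitative HTS format, 1536 wells, 200 cells/uL seeded. Compounds: 23 nL, 24 h, 37 °C. Detection: luciferase reagent, luminescence at 12 min RT; decreased signal taken as cytotoxic.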
# GLP1R inv ag: acts as inverse agonist at human GLP-1 receptor; HEK293 GLP-1R CRE-luciferase, luminescence, 24 h; GLP-1R form is constitutively active; Potency, µM (top dose mostly 38.3 µM), without a hit: at the top dose activity change, negative = inhibition, hits mostly inhibitors; 1.6% of 410,000 active; AID 624417; note: % is set by controls: 0 for no effect and ±100 for the full control effect; nearly all actives have a fitted effect of over 55% in size
#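 Constitutively active GLP-1R drives a cAMP-responsive luciferase in stably transfected HEK293 cells; test compounds are added after overnight (12 h) attachment and left 24 hr, and signal loss in luminescence marks inhibition.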
# Starred values were filed as active, the others as inactive; ? = inconclusive; nt = no result shown; [ ] = dose if it differs, or a comment. Only some compounds are listed: those with a hit (about 1.7% of all), similar ones and a draw of the others. Calls come from the whole dose curve; as a rule, active = well fitted curve in the direction sought with a large enough effect; inconclusive = small, poorly fitted or top-dose-only effect, or another doubt; inactive = no such curve, though single readings can be large; an effect the other way counts as inactive or inconclusive. Potency is the fitted concentration of half-maximal effect.
SMILES,GLP1R ag,GLP1R cytotox,GLP1R inv ag
CCC(C)(C)NC(=O)C(c1ccc(F)cc1)N(Cc1ccc(OC)cc1)C(=O)c1cnccn1 (stereo not drawn),9.8%,-0.1%[7.66 µM],-7.7%[7.66 µM]
O=C1CC(c2ccc(Cl)cc2)Sc2nc(-c3ccc(F)cc3)nn21 (stereo not drawn),nt,0.6%,3.8%
COc1cccc2c1C(=O)c1c(O)c3c(c(O)c1C2=O)C[C@](O)(C(C)=O)C[C@H]3O[C@@H]1C[C@@H](N)[C@@H](O)[C@@H](C)O1,-11.6%,-35.8%,2.82µM*
CCOc1ccc(C(C(=O)NCC2CCCO2)N(CCc2cccc(C)c2)C(=O)c2snc(C(N)=O)c2N)cc1 (stereo not drawn),0.4%,?,7.94µM*
CC(C)COc1ccc(CSCCNC(=S)Nc2ccccc2)cc1,1.8%,4.47µM*,3.16µM*
CN(Cc1nc2ccccc2c(=O)[nH]1)C(=O)c1cccc(NC(=O)c2cccs2)c1,6.2%,6.3%,-6.8%
Cc1ccc(C)c(CN2C(=O)c3ccccc3S(=O)c3ccc(C(=O)NCCCN4CCCC4)cc32)c1 (stereo not drawn),7.8%,-17.9%,?
Cc1noc(C)c1COC(=O)c1cccc(S(=O)(=O)N2c3ccccc3CC2C)c1 (stereo not drawn),2.7%,2.8%,14.1µM*
Cc1c(Cl)ccc2sc(N3CCN(C(=O)c4ccco4)CC3)nc12,nt,3.5%,2.2%
CC1(C(=O)O)CCC(C(=O)Nc2ccc(OC(F)(F)Cl)cc2)C1(C)C (stereo not drawn),-4.1%,-17.0%,-8.7%
CC1CCN(C(c2cccs2)c2nnnn2Cc2ccccc2)CC1 (stereo not drawn),-4.3%,-0.4%,10µM*
CCc1ccc(OCC(=O)NNC(=O)c2cc(S(=O)(=O)N(C)C)ccc2N2CCCC2)cc1,11.0%,9.7%,-15.5%
Cc1cccc(C2c3[nH]c4ccccc4c3CCN2C(=O)Cc2nc(-c3ccccc3)n[nH]2)n1 (stereo not drawn),17.3%,-26.0%,11.2µM*
CCOc1ccccc1CNC(=O)c1cc2c(=O)n(Cc3ccccc3)ccc2nc1C,nt,-2.3%,?
C=C(C)COc1ccc(-c2ncnc(C(F)(F)F)c2-c2ccccc2)c(O)c1,12.8%,1.3%,2.82µM*
CC(C)(C)NC(=O)CN(Cc1cccs1)C(=O)CCN1CCc2ccccc21,4.9%,-6.2%,?
CNc1ccccc1C(C)(C)c1cc(-c2ccco2)n[nH]1,2.1%,1.0%,7.94µM*
Cc1cc(C)c(S(=O)(=O)N2CCN(C(=O)c3c(C)nn(-c4ccccc4)c3Cl)CC2)c(C)c1,-18.6%,-7.6%,8.91µM*
O=C(CCl)N(Cc1ccccc1)c1ccccc1,-2.1%,?,?
O=C(c1cc2cc(Cl)ccc2oc1=O)N1CCCCCCC1,-2.3%,3.0%,-3.3%
O=C(NCCOc1ccc(F)cc1)c1ccccc1SCc1ccccc1,7.1%,17.7%,?
CCOc1ccc(-c2[nH]ncc2Oc2ccccc2OCC)c(O)c1,0.5%,?,?
Cc1nc(OCc2c(C)noc2C)c2ccccc2n1,1.1%,-6.2%,4.7%
CC(NC(=O)CN1CCCC1)c1ccccc1 (stereo not drawn),-12.7%,0.3%,4.6%
CO[C@@H]1[C@@H]([C@H](C)[C@@H]2O[C@@]3(CC[C@@](C)([C@H]4CC[C@@](C)([C@H]5O[C@H]([C@H]6O[C@](C)(O)[C@H](C)C[C@@H]6C)C[C@H]5O[C@H]5C[C@@H](OC)[C@H](OC)[C@@H](C)O5)O4)O3)C[C@@H](O)[C@@H]2C)O[C@@](O)(CC(=O)O)[C@H](C)[C@H]1OC,-4.4%,nt,nt
SMILES,GLP1R ag,GLP1R cytotox,GLP1R inv ag
CCN(CC#CCC(O)(c1ccccc1)c1ccccc1)C(C)C,2.1%,2.6%,?
CCN1CCN(C(=O)Cn2nc(-c3ccc(Cl)cc3)ccc2=O)CC1,9.0%,11.9%,2.82µM*
CC1=CC(C)(C)Nc2ccc(C)cc21,-11.7%,-17.8%,0.0%
O=S(=O)(c1ccc(F)cc1)N1CCN(Cc2ccccn2)CC1,1.6%,4.6%,-3.6%
C[C@H](NC(=O)c1ccccc1)C(=O)N1CCC2(CC1)NCCc1[nH]cnc12,-1.5%,-5.9%,4.3%
CCCNC(=O)C1(C)CCCN(Cc2ccccc2Cl)C1 (stereo not drawn),17.6%,0.4%,-15.0%
COc1cccc(N2CCN(c3ncc4c(n3)CCN(Cc3ccc(Br)cc3)C4)CC2)c1,nt,-8.6%,?
Cc1ccccc1OCC(=O)Nc1ccc2c(c1)Cc1ccccc1-2,7.3%,15.8%,41.0%
COc1ccc(CC(=O)N(Cc2ccccc2)c2cccc(C)c2)cc1OC,18.1%,-9.9%,?
N#CNC(=Nc1ccccc1)SCc1ccc(C(=O)O)cc1,-0.3%,-3.3%,21.0%
O=C(NCC1CCCO1)c1ccc2c(c1)N(Cc1ccc(F)cc1)CCS2 (stereo not drawn),5.9%,0.6%,?
CCOc1ccc(C(C(=O)NCC2CCCO2)N(C(=O)c2snc(C(N)=O)c2N)c2ccc(F)cc2)cc1 (stereo not drawn),3.1%,1.3%,-23.8%
CN(c1ccccc1)S(=O)(=O)c1ccc(Cl)nc1,5.0%,-3.9%,12.0%
O=C(CSc1nnc(Cn2nnc3ccccc32)o1)N(Cc1ccc(F)cc1)c1ccccc1,-2.3%,0.8%,11.2µM*
O=C1c2ccccc2NC(c2c(Cl)cccc2Cl)N1Cc1ccccc1 (stereo not drawn),-18.7%,-3.8%,?
O=C(NCc1ccccc1)c1cc(C2COCCN2C(=O)OCCF)on1 (stereo not drawn),-2.2%,3.7%,10.9%
COc1ccc(S(=O)(=O)N2CCCCCC2)cc1NC(=O)CN1C(=O)CNC1=O,-0.8%,9.2%,15.2%
O=C(/C=C/NNC(=O)c1ccccc1)c1ccc([N+](=O)[O-])cc1,2.9%,3.98µM*,?
Cc1ccc2c(CC(=O)Nc3ccc(S(=O)(=O)N4CCCCC4C)cc3)coc2c1 (stereo not drawn),nt,-6.3%,11.2µM*
Oc1c(Br)cc(Br)cc1/C=N/NC(=S)N[C@H]1CC2C=CC1C2 (stereo partly drawn),-0.3%,20.9%,3.55µM*
CCc1sc(C(=O)Nc2ccc(NC(C)=O)cc2)cc1C,3.7%,1.2%,-0.4%
CCOC(=O)c1ccccc1Nc1cn(C(C)=O)c2ccccc12,4.1%,-11.4%,-4.6%
OCC(O)COc1ccc(Cl)cc1 (stereo not drawn),-2.5%,nt,nt
CCCc1ccc(C(=O)NNC(=O)c2ccc(Cl)cc2)cc1,0.7%,-13.2%,0.2%
COc1ccc(NC(=S)NC(NC(=O)c2cccc(Cl)c2)C(Cl)(Cl)Cl)c([N+](=O)[O-])c1 (stereo not drawn),-3.2%,-25.1%,?
SMILES,GLP1R ag,GLP1R cytotox,GLP1R inv ag
C=C(C)COc1ccc(-c2ncnc(C(F)(F)F)c2-c2ccc(OC)cc2)c(O)c1,18.4%,1.6%,7.94µM*
Cc1ccc(CSc2cn(CC(=O)N3CCCCCC3)c3ccccc23)cc1,nt,0.2%,10µM*
Cc1ccc(C)n1-n1c(C)nc2sc3c(c2c1=O)CCCCC3,2.1%,-13.1%,11.2µM*
CC(=O)Nc1ccc(NC(=O)COc2ccc(S(=O)(=O)N3CCCC3)cc2)cc1,3.6%,1.6%,36.6%
CC1(CC(=O)N/N=C/c2ccc(OCc3ccc(Cl)cc3Cl)cc2)OCCCO1,4.5%,-22.2%,8.91µM*
O=C(CSc1nc(-c2ccccc2)c(-c2ccccc2)o1)N1CCCCC1,-0.5%,1.8%,11.2µM*
Cc1ccnc(NC(=O)c2ccc3c(c2)C(=O)N(CCC(C)C)C3=O)c1,4.4%,-0.6%,4.7%
CCCCn1nnnc1C(c1cc2ccccc2o1)N1CCN(c2ncccc2C#N)CC1 (stereo not drawn),2.4%,1.2%,?
